Compound activity: PubChem BioAssay, National Center for Advancing Translational Sciences (NCATS)
Pf growth 96h – inhibits malaria parasite growth, 96 h | actives 6.9% (n = 320,000) | Potency, µM (series often up to 28.7 µM), for the others: at the top dose activity change, negative = inhibition, hits mostly inhibitors | P. falciparum luciferase reporter growth, 96 h
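Two parasite generations (96 h, 37 C, 5% CO2) of compound exposure in infected erythrocytes (0.05% parasitemia, 2% hematocrit). Luciferase-reporter P. falciparum; decreased luminescence indicates inhibited growth, aimed at apicoplast-acting delayed death.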
AMA1 RON2 block – disrupts binding of P. falciparum AMA1 to RON2 | AlphaScreen AMA1-biotinylated RON2 peptide binding | Potency, µM (top dose mostly 58.2 µM), for the others: top-dose activity change, negative = inhibition, hits mostly inhibitors | actives 0.2% (n = 360,000);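 also: 0% = vehicle wells and -100% = peptide control; nearly all actives have a fitted effect of over 45% in size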
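AMA1 (3D7) with his tag at 25 nM final met compounds first, then biotinylated RON2 peptide at 25 nM; detection used donor plus acceptor beads, 10 µg/mL apiece, read by AlphaScreen after 30 min at room temperature.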
Pf growth 48h – P. falciparum growth inhibition at 48 hours (one generation). Potency, µM (top dose mostly 28.7 µM), without a hit: at the top dose activity change, negative = inhibition, hits mostly inhibitors. AID 504832. P. falciparum luciferase growth in erythrocytes, 48 h. actives 5.9% (n = 310,000)
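Luciferase-expressing P. falciparum in infected erythrocytes (2% hematocrit, 0.1% parasitemia final) in RPMI 1640/0.5% Albumax were exposed to compound for 48 hours at 37 C, 5% CO2; growth read as luminescence.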
HCV inh – inhibitors of hepatitis C virus infection; Potency, µM (doses to about 41.8 µM), for the others: at the highest dose activity change, negative = inhibition, actives largely listed as inhibitors; actives 3.4% (n = 340,000); Huh7.5.1 HCVcc-Cre infection, luciferase reporter, 44 h
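Reporter virus HCVcc-Cre (~0.5 moi) infects cells exposed to compound; seeding density 1,000 cells/well with 4 h settling beforehand. Luminescence, 15 sec read, taken 44 h post-infection following a 15 min RT substrate incubation.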
An asterisk follows results filed as active; i = inactive; u = inconclusive; x = no result shown; [ ] = remark or other dose. Hits are enriched below; roughly 11% of the tested compounds scored in any of these assays. Calls follow the shape of the dose curve; as a rule, active = well fitted curve in the direction sought with a large enough effect; inconclusive = small, poorly fitted or top-dose-only effect, or another doubt; inactive = no such curve, though single readings can be large; an effect the other way counts as inactive or inconclusive. Unless noted, % is scaled to controls: 0 for no effect and ±100 for the full control effect; potency is read from the fitted curve at half-maximal effect.

SMILES	Pf growth 96h	AMA1 RON2 block	Pf growth 48h	HCV inh
CCOC(=O)c1c(-c2ccc(OC)cc2)csc1/N=C/C1=C(O)CCCC1=O	u	-10%	-23%	u
COC(=O)/C=C/C(=O)N1CCN(c2ccccc2)CC1	u	11%	-5%	3%
O=C(NCC(=O)N1CCC(Cc2ccccc2)CC1)c1ccc(Cl)cc1	13µM*	8%	0%	u
COc1cccc(CC2(CO)CCN(S(=O)(=O)N(C)C)CC2)c1	-27%	-3%	14%	-2%
c1ccc(-c2csc3ncnc(N4CCc5ccccc5C4)c23)cc1	12µM*	-16%	12µM*	u
Cc1ccc(NC(=S)N2CCCCC2CO)cc1C (stereo not given)	393%	-1%	0%	-5%
Cc1cc(-c2ccc3ccccc3c2)n2ncnc2n1	11%	11%	i	0%
CCOC(=O)C1=C[C@@H](C(C)C)N(S(=O)(=O)c2ccc(C)cc2)[C@H]1c1ccc(C(F)(F)F)cc1	x	-2%	x	x
CCOC(=O)C1CCCN(S(=O)(=O)c2cc3[nH]c(=O)c(=O)[nH]c3cc2C)C1 (stereo not given)	u	0%	u	18%
C[C@@H]1CN(S(=O)C(C)(C)C)[C@@H](CCO)/C1=C\CCO (stereo not given in full)	x	-1%	x	16%
O=C(c1ccco1)N(Cc1cccc([N+](=O)[O-])c1)c1ccc(Br)cc1	u	-25%	-18%	6%
CC(=O)C1=C(C)Nc2ncnn2C1c1ccccc1OCc1ccccc1 (stereo not given)	28%	3%	8.3µM*	u
CNC(=O)OCc1nc(SC2CCCCO2)n(C)c1COC(=O)NC (stereo not given)	x	22%	x	x
O=C(Nc1ccc(N2CCOCC2)cc1N1CCOCC1)c1ncoc1-c1cccc(F)c1	-26%	2%	12µM*	u
O=C(c1ccc(COc2ccc(Cl)cc2)o1)N1CCN(Cc2ccc3c(c2)OCO3)CC1	x	-29%	0%	8.9µM*
CC1Cc2ccccc2N1C(=O)CSc1ccccc1 (stereo not given)	u	6%	-16%	u
Cn1ccnc1COc1ccc(C=O)cc1	-26%	0%	6%	29%
COc1ccc2c(c1)C(=O)[C@@H](OC(=O)NCc1ccc3c(c1)OCO3)[C@H](c1ccc(OC)c(Br)c1)O2	u	x	u	-6%[8.37 µM]
CCCCn1c(SCC(=O)Nc2ccccc2C(F)(F)F)nc2ccsc2c1=O	12µM*	-6%	0%	-9%
Cc1ccc(CSCc2ccc(C(=O)NC3CC3)o2)cc1	u	-12%	1.2µM*	-13%
CC(C)C1Nc2ccc(S(N)(=O)=O)cc2C2C=CCC21 (stereo not given)	x	-5%	u	11µM*
Cc1noc(C)c1COc1ccc(C(=O)NNC(=O)c2ccccc2F)cc1	-20%	55%	-24%	-23%
COc1ccc(C(=O)Nc2ccc3oc(-c4cccnc4)nc3c2)cc1OC	u	0%	u	-4%
Cc1cccn2cc(-c3ccc(S(=O)(=O)N4CCCCC4)cc3)nc12	10µM*	-7%	17%	-29%
CCCC(=O)N1CCN(c2ccc(NC(=S)NC(=O)c3cccc(C)c3)cc2)CC1	36%	-6%	u	7.1µM*
SMILES	Pf growth 96h	AMA1 RON2 block	Pf growth 48h	HCV inh
Cc1ccc(-n2c(C)cc(/C=N/NC(=O)c3ccncc3)c2C)cc1C	-2%	14%	10µM*	-25%
COc1ccc(-n2c(SCC(=O)Nc3ccc(C(N)=O)cc3)nc3c([nH]c4ccccc43)c2=O)cc1OC	12µM*	-1%	u	11µM*
CCC(=O)N(CCC(Cc1ccccc1)c1ccc2c(c1)OCO2)Cc1ccccc1F (stereo not given)	12µM*	-14%	u	-17%
CCN1CCN(C(=O)C2CCN(c3nnc(C)c4c(C)n(-c5ccc(C)cc5)nc34)CC2)CC1	u	0%	u	8.9µM*
CS(=O)(=O)c1ccc(C(=O)Nc2cc(S(C)(=O)=O)ccc2Cl)cc1	7%	4%[11.6 µM]	5%	17%
Cc1occc1C(=O)Nc1nnc(-c2cccs2)s1	62%	-14%	66%	11%
CCCC(=O)Nc1ccc(-c2nc3cc(C)ccc3o2)cc1	x	-19%	57%	11µM*
CC(=O)c1cnc(Nc2cccc(C)c2)s1	53%	44%	122%	u
Cc1ccc(Sc2c(C)[nH]n(C(C)(C)C)c2=O)cc1	82%	2%	-14%	16%
CCCC1S/C(=N/N=C/c2cccs2)NC1=O (stereo not given)	0%	57%	12%	u
CCSc1nnc(N2C(=O)c3ccc(C(=O)c4ccc(C(=O)O)cc4)cc3C2=O)s1	10µM*	-3%	9%	11%
O=C(CN1C(=O)NC2(CCCCCC2)C1=O)c1ccc(OC(F)F)cc1OC(F)F	u	2%	u	u
O=C(NCc1ccccc1F)Nc1ccc([N+](=O)[O-])cc1	13µM*	10%	-5%	-26%
COC(=O)c1cccc(NC(=O)CN2CCc3ccccc3C2)c1	-9%	1%	0%	5%
Cc1ccc(S(=O)(=O)N2CCOCC2)cc1C(=O)OCC(=O)N1CCCCC1	x	29%[11.6 µM]	x	-4%
Cn1c(=O)c2c(ncn2CCO)n(C)c1=O	4.3µM*	-7%	7%	13%
CCCCCCSc1ccc([C@H]2N[C@@](Cc3ccccc3)(C(=O)OC)[C@H]3C(=O)N(C)C(=O)[C@@H]23)cc1	u	-3%	0.29µM*	-29%[8.37 µM]
O=C(/C=C/c1cn(CC(O)CN2CCCCC2)c2ccccc12)c1cccs1 (stereo not given)	u	-5%[2.32 µM]	8.3µM*	u
COc1cccc(C(=O)NC(=S)Nc2ccc(N3CCCC3)cc2)c1	41%	25µM*	u	u
CCCCn1c(SCC(=O)NCc2ccc3c(c2)OCO3)nnc1C(CC)N(C)C (stereo not given)	8%	-11%	0%	10%
CCCN1CCN(CCCNC(=O)c2ccc3c(=O)n(CCc4ccccc4)c(=O)[nH]c3c2)CC1	u	-11%	u	u
COc1ccccc1N1CCN(Cc2cc(=O)c(OCC(=O)Nc3ccccc3)co2)CC1	-6%	5%	9.3µM*	u
COc1ccc(-c2oc3ccc(N4CCOCC4)cc3c2/C=C/c2ccc(OC)c(OC)c2)cc1	12µM*	0%	u	-15%
COc1c(NC(C)=O)c2ccccc2c2ccccc12	-1%	-3%	7%	u
CC(C)CC(=O)C1CCCN(C(=O)c2ccc3oc(Cc4ccccc4)nc3c2)C1 (stereo not given)	18%	6%	14%	22µM*
COc1cc(/C=C/c2cc[n+](C)cc2)ccc1OCC(=O)Nc1ccccc1	-10%	-8%	3.7µM*	10%
CCCOc1nc(N)c(C#N)c(-c2ccccc2F)c1C#N	-27%	-4%	5%	35µM*
Cn1nc([N+](=O)[O-])nc1Sc1ccc(Cl)cc1	-5%	0%	u	4%
